# Hit rate of the full screen: of about 5,500 compounds, about 2,000 (36%) were called active. Not shown: some 18% with an inconclusive outcome. This is one part of the list. A number with no mark means an inactive call. Rule as the data show it: active = normalized growth mostly below about 0.91 (no sharp cut-off); inconclusive = no clear call, values can overlap the other calls; inactive = mostly above about 0.92.
# Assay: chemical genetic growth profiling, strain panel (AID 1159580);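 also: tested at 20 µM; growth read once vehicle control cultures reached saturation at 30 °C; 1 = growth at the plate median or of vehicle wells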
# Settings: S. cerevisiae deletion strains, growth OD
# [1] = locus YAL040C, strain CLN3, stronger effect = lower value
# [2] = locus YCL061C, strain MRC1 (second series), stronger effect = lower value
# [3] = locus YER002W, strain NOP16, stronger effect = lower value
# [4] = locus YGR078C, strain PAC10, stronger effect = lower value
# [5] = locus YGR229C, strain SMI1, stronger effect = lower value
# [6] = locus YJR075W, strain HOC1, stronger effect = lower value
# [7] = locus YNL175C, strain NOP13, stronger effect = lower value
# [8] = locus YNL197C, strain WHI3, stronger effect = lower value
# [9] = locus YNL224C, strain SQS1, stronger effect = lower value
# [10] = locus YNL322C, strain KRE1, stronger effect = lower value
# [11] = locus YOR083W, strain WHI5 (second series), stronger effect = lower value
smiles,measurement,setting,value
NCCNC(=O)Cc1ccc(NC(=O)Cc2ccc(Nc3ncnc4c3ncn4[C@@H]3O[C@H](CO)[C@H](O)C3O)cc2)cc1 (some centres undefined),normalized growth,[1],1.01
same,normalized growth,[2],0.999
same,normalized growth,[3],0.999
same,normalized growth,[4],1.01
same,normalized growth,[5],1.03
same,normalized growth,[6],1
same,normalized growth,"locus YMR263W, strain SAP30, stronger effect = lower value",1.01
same,normalized growth,[7],1.01
same,normalized growth,[8],1.02
same,normalized growth,[9],0.994
same,normalized growth,[10],1
same,normalized growth,[11],1.02
COC(=O)N1CCN(C(=O)Cc2ccc(Cl)c(Cl)c2)C(CN2CCCC2)C1 (centres undefined),normalized growth,[1],0.997
same,normalized growth,[2],1.01
same,normalized growth,"locus YDR150W, strain NUM1, stronger effect = lower value",1
same,normalized growth,"locus YDR363W, strain ESC2, stronger effect = lower value",1
same,normalized growth,[3],0.995
same,normalized growth,[4],1
same,normalized growth,[5],0.982
same,normalized growth,[6],1.01
same,normalized growth,"locus YMR307W, strain GAS1, stronger effect = lower value",1
same,normalized growth,"locus YNL128W, strain TEP1, stronger effect = lower value",1.01
same,normalized growth,"locus YNL153C, strain GIM3, stronger effect = lower value",1
same,normalized growth,[7],1.01
same,normalized growth,[8],1.04
same,normalized growth,[9],1
same,normalized growth,[10],1.01
same,normalized growth,[11],1.05
same,normalized growth,"locus YPL241C, strain CIN2, stronger effect = lower value",1
Cc1nc(-c2ccc(C(F)(F)F)cn2)[nH]c(=O)c1Cl,normalized growth,"locus YAR019C, strain CDC15, stronger effect = lower value",0.899
same,normalized growth,"locus YBL105C, strain PKC1, stronger effect = lower value",0.932
same,normalized growth,"locus YBR135W, strain CKS1, stronger effect = lower value",0.916
same,normalized growth,"locus YBR136W, strain MEC1, stronger effect = lower value",0.922
same,normalized growth,"locus YBR160W, strain CDC28, stronger effect = lower value",0.922
same,normalized growth,"locus YDL017W, strain CDC7, stronger effect = lower value",0.938
same,normalized growth,"locus YDL028C, strain MPS1, stronger effect = lower value",0.909
same,normalized growth,"locus YDL101C, strain DUN1, stronger effect = lower value",0.939
same,normalized growth,"locus YDL108W, strain KIN28, stronger effect = lower value",0.921
same,normalized growth,"locus YDL132W, strain cdc53, stronger effect = lower value",0.905
same,normalized growth,"locus YDL214C, strain PRR2, stronger effect = lower value",0.86
same,normalized growth,"locus YDR052C, strain DBF4, stronger effect = lower value",0.943
same,normalized growth,"locus YDR054C, strain cdc34, stronger effect = lower value",0.887
same,normalized growth,"locus YDR226W, strain ADK1, stronger effect = lower value",0.924
same,normalized growth,"locus YDR477W, strain SNF1, stronger effect = lower value",0.833
same,normalized growth,"locus YER123W, strain YCK3, stronger effect = lower value",0.692
same,normalized growth,"locus YER133W, strain GLC7, stronger effect = lower value",0.831
same,normalized growth,"locus YFL009W, strain cdc4, stronger effect = lower value",0.896
same,normalized growth,"locus YFL029C, strain CAK1, stronger effect = lower value",0.901
same,normalized growth,"locus YFR003C, strain YPI1, stronger effect = lower value",0.929
same,normalized growth,"locus YFR019W, strain FAB1, stronger effect = lower value",0.908
same,normalized growth,"locus YFR028C, strain CDC14, stronger effect = lower value",0.918
same,normalized growth,"locus YGR040W, strain KSS1, stronger effect = lower value",0.834
same,normalized growth,"locus YGR052W, strain FMP48, stronger effect = lower value",0.815
same,normalized growth,"locus YGR092W, strain DBF2, stronger effect = lower value",0.689
same,normalized growth,"locus YHR079C, strain IRE1, stronger effect = lower value",0.639
same,normalized growth,"locus YHR082C, strain KSP1, stronger effect = lower value",0.945
same,normalized growth,"locus YHR205W, strain SCH9, stronger effect = lower value",0.978
same,normalized growth,"locus YIL147C, strain SLN1, stronger effect = lower value",0.919
same,normalized growth,"locus YJL095W, strain BCK1, stronger effect = lower value",0.675
same,normalized growth,"locus YJL128C, strain PBS2, stronger effect = lower value",0.928
same,normalized growth,"locus YJL157C, strain FAR1, stronger effect = lower value",0.813
same,normalized growth,"locus YJR016C, strain ILV3, stronger effect = lower value",0.924
same,normalized growth,"locus YJR066W, strain TOR1 (second series), stronger effect = lower value",0.769
same,normalized growth,"locus YJR066W, strain TOR1, stronger effect = lower value",0.848
same,normalized growth,"locus YKL048C, strain ELM1, stronger effect = lower value",0.927
same,normalized growth,"locus YKL067W, strain YNK1, stronger effect = lower value",0.857
same,normalized growth,"locus YKL101W, strain HSL1, stronger effect = lower value",0.88
same,normalized growth,"locus YKL193C, strain SDS22, stronger effect = lower value",0.903
same,normalized growth,"locus YKL203C, strain TOR2, stronger effect = lower value",0.886
same,normalized growth,"locus YLR113W, strain HOG1, stronger effect = lower value",0.651 (active)
same,normalized growth,"locus YLR133W, strain CKI1, stronger effect = lower value",0.857
same,normalized growth,"locus YLR403W, strain SFP1, stronger effect = lower value",0.809
same,normalized growth,"locus YML070W, strain DAK1, stronger effect = lower value",0.825
same,normalized growth,"locus YMR001C, strain CDC5, stronger effect = lower value",0.914
same,normalized growth,"locus YMR205C, strain PFK2 (second series), stronger effect = lower value",0.859
same,normalized growth,"locus YMR277W, strain FCP1, stronger effect = lower value",0.893
same,normalized growth,"locus YNL006W, strain LST8, stronger effect = lower value",0.957
same,normalized growth,"locus YNL020C, strain ARK1, stronger effect = lower value",0.853
same,normalized growth,"locus YNL161W, strain CBK1, stronger effect = lower value",0.912
same,normalized growth,"locus YNL183C, strain NPR1, stronger effect = lower value",0.696
same,normalized growth,"locus YNL207W, strain RIO2, stronger effect = lower value",0.919
same,normalized growth,"locus YNL222W, strain SSU72, stronger effect = lower value",0.905
same,normalized growth,"locus YNL307C, strain MCK1 (second series), stronger effect = lower value",0.826
same,normalized growth,"locus YOL078W, strain AVO1, stronger effect = lower value",0.896
same,normalized growth,"locus YOL136C, strain PFK27, stronger effect = lower value",0.868
same,normalized growth,"locus YOR061W, strain CKA2, stronger effect = lower value",0.858
same,normalized growth,"locus YOR119C, strain RIO1, stronger effect = lower value",0.821
same,normalized growth,"locus YOR231W, strain MKK1, stronger effect = lower value",0.685
same,normalized growth,"locus YOR329C, strain SCD5, stronger effect = lower value",0.93
same,normalized growth,"locus YPL031C, strain PHO85, stronger effect = lower value",0.787
same,normalized growth,"locus YPL153C, strain RAD53, stronger effect = lower value",0.755
same,normalized growth,"locus YPL204W, strain HRR25, stronger effect = lower value",0.777
same,normalized growth,"locus YPL209C, strain IPL1, stronger effect = lower value",0.926
same,normalized growth,"locus YPL256C, strain CLN2, stronger effect = lower value",0.72 (active)
same,normalized growth,"locus YPR025C, strain CCL1, stronger effect = lower value",0.923
same,normalized growth,"locus YPR106W, strain ISR1, stronger effect = lower value",0.95
same,normalized growth,"locus YPR111W, strain DBF20, stronger effect = lower value",0.937
same,normalized growth,"strain NNK1, stronger effect = lower value",0.932
same,normalized growth,"strain TSCII, stronger effect = lower value",0.888

# Source: PubChem BioAssay AID1159580 (chemical genetic matrix, 2015)
